# Several values for one entry are separate records, joined by “and”; a condition that tells them apart may be missing. Equal values may be shown once. Screen size: about 350,000 compounds; about 990 (0.28%) were called active. Another 2% or so got no clear call; they are omitted. Calls come from the whole dose curve; as a rule, active = well fitted inhibition curve with a large enough effect; inconclusive = small, poorly fitted or top-dose-only effect; inactive = no such curve, though single readings can be large or run the other way. The full list was thinned out, with actives kept by preference. More than one record can exist for a structure, and the calls need not agree.
# Target: Tyrosyl-DNA phosphodiesterase 1 (Homo sapiens) (UniProt Q9NUW8)
# Sequence (Q9NUW8 whole entry, looked up): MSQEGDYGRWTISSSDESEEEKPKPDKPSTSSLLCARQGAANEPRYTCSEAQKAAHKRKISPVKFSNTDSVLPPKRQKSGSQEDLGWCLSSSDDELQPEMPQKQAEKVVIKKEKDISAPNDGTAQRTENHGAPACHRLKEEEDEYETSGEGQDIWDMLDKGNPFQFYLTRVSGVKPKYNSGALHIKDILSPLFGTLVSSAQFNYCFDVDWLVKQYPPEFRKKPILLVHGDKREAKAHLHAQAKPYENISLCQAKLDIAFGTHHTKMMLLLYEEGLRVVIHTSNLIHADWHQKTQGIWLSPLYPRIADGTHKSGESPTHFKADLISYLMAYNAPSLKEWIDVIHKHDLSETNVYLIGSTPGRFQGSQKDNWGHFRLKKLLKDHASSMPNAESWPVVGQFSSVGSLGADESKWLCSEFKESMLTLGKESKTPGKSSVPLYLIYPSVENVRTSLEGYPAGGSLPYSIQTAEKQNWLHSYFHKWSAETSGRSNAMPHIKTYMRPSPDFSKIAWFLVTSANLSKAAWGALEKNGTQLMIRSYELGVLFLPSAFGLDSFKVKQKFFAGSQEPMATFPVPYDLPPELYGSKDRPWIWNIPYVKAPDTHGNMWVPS
# Experiment: qHTS Assay for Inhibitors of Tyrosyl-DNA Phosphodiesterase (TDP1); note: nearly all actives have a fitted effect of over 40% in size
# Conditions: recombinant TDP1, AlphaScreen DNA substrate cleavage; series mostly up to 130 µM; activity change, negative = inhibition: at the top concentration
# Text: NIH Molecular Libraries Probe Production Network [MLPCN]
# NIH Chemical Genomics Center [NCGC]
# Assay Provider: Yves Pommier and Christophe Marchand, National Cancer Institute
# Assay Title: qHTS Assay for Inhibitors of Tyrosyl-DNA Phosphodiesterase (TDP1); note: nearly all actives have a fitted effect of over 40% in size
# Human tyrosyl-DNA phosphodiesterase I (Tdp1) is a rational anticancer target because this enzyme is involved in the repair of DNA lesions created by the trapping of human DNA topoisomerase I (Top1) following treatment by anticancer agents such as camptothecins. Recombinant Tdp1 was expressed and purified from E. coli in the laboratory (Anthony et al, Nucleic Acids Research, 2007, Vol. 35, 4474-4484). A Tdp1 DNA substrate bearing a 5' biotin and a 3' phospho-tyrosine was obtained by custom synthesis. This oligonucleotidic DNA substrate was subsequently coupled to a fluorescein isothiocyanate (FITC) group via the free amino group present on the phospho-tyrosine. Tdp1 was screened against the NCGC small molecule library using the AlphaScreen (AS) detection method in which a streptavidin donor AS bead is bound at the 5' end and an anti-FITC AS acceptor bead is bound at the 3' end of the DNA oligonucleotidic substrate. In the presence of Tdp1, the enzyme cleaves the tyrosine-FITC group, leaving a 3' end phosphate on the DNA substrate. This cleavage reaction results in a loss of signal in AS.
# [1] 3 ul of buffer is dispensed in columns 3 & 4 as negative control (no enzyme and maximum signal),
# [2] 3 ul of enzyme (1 nM final) is dispensed in columns 1,2, 5-48,
# [3] 1 ul of substrate (15 nM final) is dispensed throughout the plate,
# [4] 1 ul of AS donor/acceptor bead mix (10 ug/ml final) is dispensed throughout the plate
# 3 ul of Tdp1 enzyme is dispensed to 1536-well Kalypsys black solid bottom plates. Compounds and controls (23 nl) are transferred via Kalypsys Pin Tool. The plates are incubated for 15 min at room temperature, and then 1 ul of substrate is added to start the reaction. After 5 min incubation at room temperature, 1 ul of AS donor/acceptor bead mix is added and the plates are further incubated for 10 min at room temperature. The detection is then performed on a PerkinElmer Envision reader.
# % is set by controls: 0 for no effect and ±100 for the full control effect; potency is the fitted concentration of half-maximal effect.
SMILES,Potency,"activity change, negative = inhibition"
CN(C)C[C@H]1CCCC[C@]1(O)c1cccc(O)c1,–,-0.328% (inactive)
CC(=O)[O][Sn]([c]1ccccc1)([c]1ccccc1)[c]1ccccc1,–,6.23% (inactive)
O=NO,inactive,–
Cc1cccc2c3c(ccc12)C1=C(C(=O)C3=O)C(C)CO1 (stereo not given),–,22.4% (inactive)
CCCCC/C=C\C/C=C\C/C=C\C/C=C\CCCCCC(=O)NCCO,inactive and 39.8 µM (active),–
O=C1CCc2cccc3c2N1CC3,–,4.92% (inactive)
CC(=O)CC(C)C,–,15.5% (inactive)
S=P(c1ccccc1)(c1ccccc1)c1c(-c2ccccc2)[nH]c2ccccc12,–,1.74% (inactive)
CCCCCCCCCCCCN=C(N)N,–,0.984% (inactive)
CC(C)(O/N=C(\C(=O)N[C@@H]1C(=O)N2C(C(=O)[O-])=C(C[n+]3ccccc3)CS[C@@H]12)c1csc(N)n1)C(=O)O,12.6 µM (active),–
CC(CCC(=O)O)C1CCC2C3C(O)C[C@@H]4CC(O)CC[C@@]4(C)C3CC[C@@]12C (stereo not given in full),inactive,–
Nc1ccc(-c2ccc(N)c(N)c2)cc1N,–,19.3% (inactive)
C=CC#N,–,-7.61% (inactive)
CN1[C@H]2CC(OC(=O)[C@@H](CO)c3ccccc3)C[C@H]1[C@H]1O[C@H]12 (stereo not given in full),–,5.13% [at 21 µM] (inactive)
C[C@@H]1C[C@H]2CC[C@H](O2)[C@H](C)C(=O)O[C@@H](C)C[C@@H]2CC[C@@H](O2)[C@@H](C)C(=O)O[C@H](C)C[C@H]2CC[C@H](O2)[C@H](C)C(=O)O[C@@H](C)C[C@@H]2CC[C@@H](O2)[C@@H](C)C(=O)O1,–,8.2% (inactive)
CCN(CC)c1nc(C)cc(OP(=S)(OC)OC)n1,–,8.2% (inactive)
O=C(O)c1cc[c]([Sb](=[O])([OH])[OH])cc1[N+](=O)[O-],1.58 µM (active),–
CCCCC/C=C\C/C=C\C/C=C\CCCCCCC(=O)NCCO,inactive,–
CC(C)Nc1nc(Cl)nc(NC(C)C)n1,inactive and 28.2 µM (active),–
CCC(CCC(C)C1CCC2C3CC=C4CC(O)CC[C@@]4(C)C3CC[C@@]12C)C(C)C (stereo not given in full),–,5.38% (inactive)

# — PubChem BioAssay AID485290 (National Center for Advancing Translational Sciences (NCATS), 2010)
